Compound activity deposited in PubChem by National Center for Advancing Translational Sciences (NCATS).
HCMV antiviral – qHTS Assay for inhibitors of the human cytomegalovirus (HCMV); HFF cells, HCMV-luciferase reporter, 72 h; hits give low values; activity change, negative = inhibition, % at 57.5 µM; 410,000 compounds, 4.5% hits; in the data active = activity change below about -60%; inconclusive = no clear call, values can overlap the other calls; inactive = above about -39%
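After 16 h attachment at 37C, HFF cells received test compound and HCMV-luciferase (1 PFU/cell); reporter luminescence read 72 h later, data normalized against buffer-only and known inhibitor Salinomycin.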
FMDV antiviral – High Throughput Screening for Foot and Mouth Disease Virus Antivirals; FMDV antiviral cell-based qHTS; Potency, µM (titrated, usually from 57.9 µM), inactives show at the highest dose activity change, negative = inhibition, hits mostly inhibitors; 410,000 compounds, 1.2% hits; AID 1159524, 2015; calls by dose curve; tested in HEK293T cells; also: read-out not given here; potency is read from the fitted curve at half-maximal effect; nearly all actives have a fitted effect of over 45% in size
HCV inhibitor – qHTS Assay for Inhibitors of Hepatitis C Virus (HCV); Huh7.5.1 HCVcc-Cre infection, luciferase reporter, 44 h; Potency, µM (titrated, usually from 41.8 µM), for the others: at the highest dose activity change, negative = inhibition, usual class: inhibitors; 340,000 compounds, 3.4% hits; also: potency is read from the fitted curve at half-maximal effect
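Antiviral activity was scored by luciferase reporter output from cells infected with HCVcc-Cre (~0.5 moi) in presence of compound, 44 h infection period, cells seeded 1,000/well 4 h prior.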
AmpC inh detg – qHTS Inhibitors of AmpC Beta-Lactamase (assay with detergent); P00811; AID 485294, 2010; Potency, µM (top dose mostly 114 µM), for the others: at the highest dose activity change, negative = inhibition, most hits filed as inhibitors; AmpC hydrolysis of nitrocefin, absorbance 480 nm, 0.01% Triton; 370,000 compounds, 0.041% hits;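 also: potency is read from the fitted curve at half-maximal effect; 0% = no-compound wells and -100% = no-enzyme wells; nearly all actives have a fitted effect of over 25% in size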
Target sequence (P00811 whole entry, looked up): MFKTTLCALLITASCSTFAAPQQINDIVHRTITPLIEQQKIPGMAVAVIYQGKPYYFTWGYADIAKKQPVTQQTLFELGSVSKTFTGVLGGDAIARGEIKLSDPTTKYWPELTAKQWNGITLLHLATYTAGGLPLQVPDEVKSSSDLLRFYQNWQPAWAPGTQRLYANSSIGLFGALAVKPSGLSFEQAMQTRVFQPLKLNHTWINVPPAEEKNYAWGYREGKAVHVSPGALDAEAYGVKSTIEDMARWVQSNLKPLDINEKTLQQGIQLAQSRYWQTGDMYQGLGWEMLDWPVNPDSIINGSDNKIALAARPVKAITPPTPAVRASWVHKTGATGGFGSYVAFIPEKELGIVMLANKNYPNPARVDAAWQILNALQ
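20 mM phosphate pH 7.0 + 0.01% (detergent screen) or 0.0001% Triton X-100; 5.3 nM AmpC reagent; cpd preinc 15 min RT; nitrocefin (800 uM stock) to start; A480 q20 s × 4 min; Activity was normalised to no-enzyme and no-compound control wells.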
AmpC inh no detg – qHTS Inhibitors of AmpC Beta-Lactamase (assay without detergent); AmpC nitrocefin hydrolysis, absorbance 480 nm, 0.0001% Triton; Potency, µM (doses to about 57.1 µM), without a hit: at the top dose activity change, negative = inhibition, most hits filed as inhibitors; 330,000 compounds, 0.52% hits; AID 485341, 2010;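 also: potency is read from the fitted curve at half-maximal effect; plate controls were no compound for no effect and no enzyme for full effect; nearly all actives have a fitted effect of over 20% in size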
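AmpC (5.3 nM in the dispensed reagent) in 20 mM phosphate pH 7.0 with 0.01% (detergent screen) or 0.0001% Triton X-100 was preincubated with compounds for 15 min at room temperature. Nitrocefin was then added from an 800 uM solution, and hydrolysis was followed at 480 nm.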
* marks the source's active call; other numbers are inactive results; i = inactive; ? = inconclusive; nt = no result shown; [ ] = another dose, or the depositor's remark. Most compounds without a hit are left out; they make up all but 7.3% or so of the library. Unless noted, calls follow the shape of the dose curve; as a rule, active = well fitted curve in the direction sought with a large enough effect; inconclusive = small, poorly fitted or top-dose-only effect, or another doubt; inactive = no such curve, though single readings can be large; an effect the other way counts as inactive or inconclusive. Unless noted, % is scaled to controls: 0 for no effect and ±100 for the full control effect.

SMILES	HCMV antiviral	FMDV antiviral	HCV inhibitor	AmpC inh detg	AmpC inh no detg
COc1ccc(C(CNC(=O)c2cccc(S(=O)(=O)Nc3ccc(C)cc3)c2)N2CCCCC2)cc1 (centres undefined)	14	5%	3.2µM*	-10%	7%
O=C(Nc1cccc(Br)c1)Oc1cccc2cccnc12	-35	-15%	nt	nt	nt
O=C(NCCc1nnc2n1CCN(Cc1ccc3c(c1)CCO3)CC2)c1ccco1	nt	1%	nt	nt	nt
COc1ccc(C(=O)N2c3ccccc3C(C)(c3ccc(Cl)cc3)CC2(C)C)cc1 (centres undefined)	-93*	-7%	nt	16%	nt
CC1C(=O)N(Cc2cn(CCC3OCCCO3)nn2)CCS(=O)(=O)N1Cc1ccc(-c2ccc(Cl)cc2)cc1 (centres undefined)	?	11µM*	nt	nt	nt
CCCCNC(=O)C1(C)CCCCN1C(=O)c1cc(-c2ccccc2)cs1 (centres undefined)	-7	-21%	nt	nt	nt
CC(C)C(=O)Nc1cccc(-c2nc3ncccc3o2)c1	96	18%	8%	-21%	-16%
Cc1ccc(C)c(S(=O)(=O)Nc2ccccc2C(=O)Nc2ccc(S(=O)(=O)Nc3ncccn3)cc2)c1	2	43%	34%	-11%	16µM*
COc1ccc(CCN(C)C(=O)c2cccc(S(=O)(=O)N3CCN(c4ccc(F)cc4)CC3)c2)cc1OC	?	?	2.8µM*	nt	nt
CC1CCCN(C(=O)CCNS(=O)(=O)c2ccc(Br)cc2)C1 (centres undefined)	-7	-5%	36%	-7%	3%
O=C(Nc1ccccc1)c1ccc(S(=O)(=O)Nc2cccc(O)c2)cc1	-32	-21%	?	3%	-45%
O=C(NCCc1ccccc1)c1ccc2c(c1)OCO2	-79*	7.9µM*	7%	0%	-34%
C=CCC[C@@H](Cc1ccc(F)cc1)C(=O)OC[C@@H](NC(=O)[C@@H](CC=C)CC(=O)N[C@@H](CO)Cc1ccccc1)C(C)(C)C	-16	?	5%	nt	135%
O=C(CCNC(=O)c1ccc(Cl)cc1)Nc1cc(C(F)(F)F)ccc1N1CCOCC1	29	-21%	nt	nt	nt
CCc1cccc(C)c1NC(=O)CSc1nc2ccccc2nc1Cc1ccccc1	-68*	-10%	nt	17%	nt
COc1ccc(CN2CCN(c3ncnc4sc5c(c34)CCCC5)CC2)cc1F	-70*	?	nt	12%	nt
O=c1c2ccccc2sc2ccc(NCCCN3CCOCC3)cc12	27	11%	-11%[8.37 µM]	nt	nt
Cc1cc(NC2=CC(=O)C(=O)c3ccccc32)no1	-102*	?	?	nt	nt
COc1ccccc1NC(=O)Nc1nc(CC(=O)N2CCN(c3ccccc3OC)CC2)cs1	-11	28µM*	10µM*	?	185%
Cc1c(Cl)cccc1NS(=O)(=O)c1ccc(-c2cnc(C3CC3)o2)cc1	-80*	-17%	nt	15%	nt
O=C1NC(Cc2ccccc2)c2nc3cc(Cl)ccc3c(=O)n2-c2ncccc21 (centres undefined)	-67*	?	nt	nt	nt
COc1ccc(Cl)cc1C(=O)NNC(=O)c1[nH]c(C)c(C(C)=O)c1C	64	13%	?	nt	10µM*
CCCc1nc(NCc2ccccn2)c2nnn(Cc3ccccc3F)c2n1	-33	25µM*	?	0%	-21%
COc1cccc(/C=N/NC(=O)c2cc(-c3ccccn3)nc3ccccc23)c1O	-63*	3%	4µM*	-5%	?
O=C(CCc1ccccc1)Nc1ccnn1C1CCN(C/C=C/c2ccccc2)CC1	-10	-26%	-21%	?	67%
SMILES	HCMV antiviral	FMDV antiviral	HCV inhibitor	AmpC inh detg	AmpC inh no detg
Cc1ccc(S(=O)(=O)N(C)C)cc1NC(=S)N1CCN(Cc2ccc3c(c2)OCO3)CC1	?	?	13µM*	-12%	51%
COc1cc(NC(=O)c2ccc(Br)o2)ccc1NC(=O)c1ccccc1Cl	nt	0%	10µM*	-5%	-41%
CCCCCCN1C[C@H](n2cc(COC(=O)c3ccccc3)nn2)[C@@H](O)C[C@@H]1c1ccc(C)cc1	-39	?	nt	nt	nt
COc1ccc(NC(=O)N[C@H]2CC[C@@]34CCCN3C(=O)CCC[C@H]4C2Cc2ccccc2)cc1 (some centres undefined)	5	nt	nt	nt	nt
CCOC(=O)c1cnc2c(OC)cccc2c1Nc1cccc(O)c1	?	25µM*	nt	13%	nt
CC(C)c1ccc(/C=C2\C(=O)N(CCN3CCOCC3)C(=S)N2C)cc1	-66*	?	10µM*	8%	10%
Cc1cc2oc(C(=O)Nc3sc4c(c3C(=O)NCc3ccccc3)CCCC4)cc(=O)c2cc1C	5	-3%	nt	2%	nt
Cn1c(=O)[nH]c(=O)c2c1nc(Br)n2Cc1cccc(Br)c1	-82*	-3%	?	-4%	-34%
Cc1n[nH]c(=O)c2c(NC(=O)CSc3nn(-c4ccccc4)c(=S)s3)oc(C)c12	-98*	-5%	19%	4%	-20%
COc1ccc(S(=O)(=O)Nc2ccccc2C(=O)Nc2nc(-c3ccc(F)cc3)cs2)cc1OC	-76*	-16%	?	?	-25%
Cc1ccc(-c2csc(C3=C(O)CN(NC(=O)c4ccc([N+](=O)[O-])cc4)C3=N)n2)cc1	-28	-5%	2%	-8%	?
Clc1cccc(CON/C=N/c2ncnc3sccc23)c1	-29	?	?	-1%	-27%
COc1cccc(CN(C)C(=O)CC[C@H]2O[C@@H](n3ccc(=O)[nH]c3=O)[C@H](O)[C@@H]2O)c1	22	-1%	nt	nt	nt
Cn1nccc1C(=O)N(CCN1CCCCC1)CC1CCCN(C2CCCC2)C1 (centres undefined)	34	51%	14µM*	-14%	-11%
CCOC(=O)CS(=O)(=O)c1nc(-c2ccccc2)cc(C(F)(F)F)n1	-103*	22µM*	?	-7%	-2%
CC(C)N(CCNC(=O)COc1ccc2oc3c(c2c1)CCCC3)C(C)C	-20	0%	13µM*	-2%	68%
COc1ccc(NC(=O)C2(C)Cc3c(-c4cccc(C(F)(F)F)c4)ccnc3O2)cc1OC (centres undefined)	-13	-23%	nt	nt	nt
CC(C)c1ccc(S(=O)(=O)NCCCN2CCOCC2)cc1	-11	-16%	nt	nt	nt
Cc1cccc(-c2cc(C(=O)Nc3ccc4c(c3)OCCO4)c3ccccc3n2)c1	-37	0%	?	-1%	-14%
CC(C)(C)Nc1nc(N2CCCC2)nc(N2CCCC2)n1	-36	?	?	-14%	-17%
Cc1nc2ncnn2c(N2CCCC(C(=O)Nc3ccccc3Br)C2)c1C (centres undefined)	-64*	?	?	3%	12%
Cc1ccc(N(C)S(=O)(=O)c2cccc(C(=O)NCCCN3CCCC3=O)c2)cc1	0	-2%	0%	-13%	103%
COc1ccc(CNC(=O)c2cnn3c(C(F)F)cc(C)nc23)cc1OC	30	?	10µM*	?	-1%
Cc1cccc(-n2c(SCC(=O)N3CC(=O)Nc4ccccc43)nc3ccccc3c2=O)c1	-62*	-2%	-19%	2%	3%
